# Screens deposited in PubChem BioAssay by ICCB-Longwood Screening Facility, Harvard Medical School.
# This is a sample that favours compounds with a hit; in the whole collection about 1.4% have one here.
# MenB inh – inhibitors of Mycobacterium tuberculosis MenB enzyme | P9WNP5 | MenB enzyme assay, absorbance read-out | inhibition, % (test concentration not listed) | hit rate 0.43% among 100,000; in the data active means inhibition above about 21%, passing the limit was not always enough
# Target sequence (P9WNP5 whole entry, looked up): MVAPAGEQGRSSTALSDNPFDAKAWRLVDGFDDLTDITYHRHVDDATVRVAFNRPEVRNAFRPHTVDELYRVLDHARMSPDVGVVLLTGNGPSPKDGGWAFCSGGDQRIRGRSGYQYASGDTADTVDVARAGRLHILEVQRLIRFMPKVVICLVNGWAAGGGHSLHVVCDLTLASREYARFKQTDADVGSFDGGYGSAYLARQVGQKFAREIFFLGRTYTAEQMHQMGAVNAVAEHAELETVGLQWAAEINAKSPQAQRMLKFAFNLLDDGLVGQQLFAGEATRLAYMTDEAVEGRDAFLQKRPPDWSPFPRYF
# Mtb MbtI inh – inhibitors of Mycobacterium tuberculosis siderophore enzyme MbtI. purified MbtI enzyme, fluorescence intensity read-out. hit rate 0.89% among 100,000. AID 493033. P9WFX0. inhibition, % (no concentration beside the values); in the data active means inhibition mostly above about 56%, no sharp cut-off; inactive means mostly below about 77%
# PV pol inh – inhibitors of poliovirus RNA polymerase binding and polymerization. P03300. poliovirus polymerase elongation, fluorescence polarization; active compounds read low. % elongation, % (compound at 16.7 µg/mL). hit rate 0.66% among 150,000. AID 588519; in the data active means % elongation below about 90%
# AID504770 – growth inhibitors of E. coli YBA685 in a screen for V. cholerae RctB (chromosome II replication) inhibitors. E. coli YBA685 rctB-dependent plasmid, OD600 growth, 3 h; active compounds read low. z-score (no concentration beside the values). hit rate 0.27% among 130,000; in the data active means z-score below about -2, passing the limit was not always enough
# * = called active by the depositor; / = not tested or not shown; ! = repeats disagree.
SMILES,MenB inh,Mtb MbtI inh,PV pol inh,AID504770
CN(C)C=NC(=S)c1sccc1CSc1ccc(Cl)cc1,-25.6,73.7*,106.0,1.75
COc1ccc(NS(=O)(=O)c2ccc3oc(SC/C(O)=C(\C#N)c4nc5ccccc5s4)nc3c2)cc1,-24.2,42.4,106.0,-0.85
COC(=O)COc1ccc2cccc(-n3cnnn3)c2c1,38.8*,89.6,101.0,1.25
O=C(c1ccc(N2CCCc3ccccc32)s1)N1CCCC1,-23.2,127.0,100.0,-2.2*
CNc1c(C(=O)c2ccc(F)cc2)sc(N)c1C#N,-32.7,13.4,102.0,0.95
N#CCn1c(Cc2ccccc2)nc2ccccc2c1=O,47.9*,13.9,101.0,0.7
CC(Sc1nnc(Nc2ccccc2F)s1)C(=O)Nc1ccccc1 (stereo unspecified),3.6,5.4,101.0,0.8
CNc1c(NS(=O)(=O)c2ccc(C)cc2C)c(=O)oc2ccccc12,-6.6,3.4,105.0,-0.65
CCc1nnc(Cn2nnc3c(=O)[nH]c(C(=O)Nc4ccc(C)cc4)nc32)s1,-89.1,16.5,86.0*,-0.5
Cc1nonc1NC(=O)Nc1cccnc1,-10.8,/,103.0,-2.05*
CCOC(=O)NC(=S)c1ccc(OC)cc1,-7.2,78.5*,82.0*,-0.6
c1ccc(N=c2[n-][n+](-c3ccccc3)cn2-c2ccccc2)cc1,-37.6,/,85.0*,1.75
CCn1cc(C(=O)O)c(=O)c2cc(Cl)ccc21,/,/,/,0.25
COc1cccc(NC(=O)C2C3C=CC(C4CC34)C2C(=O)O)c1 (stereo unspecified),2.2,-5.7,99.0,1.6
COc1ccc2c(c1)Cc1sc(NC(=O)c3cccc(C)c3)nc1-2,/,/,56.0*,/
CC(C)(C)N1Sc2ccccc2NC1=S,-5.9,90.2*!,98.0,-0.15
CCC(C(=O)C(C)C(O)C(C)CCc1ccc(C)c(O)c1C(=O)O)[C@H]1O[C@](CC)([C@H]2CC[C@](O)(CC)[C@H](C)O2)C[C@@H]1C (stereo partly specified),-9.0,-253.0,100.0,/
CCn1cc(C(=O)O)c(=O)c2cc3c(cc21)OCO3,-7.3,-1.4,102.0,-3.75*
CCN(C(=O)c1c(-c2c(Cl)cccc2Cl)noc1C)C(Cc1ccccc1)c1ccc(OC)cc1 (stereo unspecified),/,/,/,0.25
CCCCn1c(=O)[nH][nH]c1=S,-17.1,77.9*,96.0,2.05
Cc1cccc(NC(=S)Nn2c(O)c(C)sc2=S)c1,-66.7,93.2*,99.0,-0.6
CC(=O)N1c2ccccc2C(=O)C1N1CCN(c2cc(C)ccc2C)CC1 (stereo unspecified),-2.5,111.0,100.0,0.15
O=C(N/N=C/c1ccco1)C1CN(S(=O)(=O)c2ccccc2)CCN1S(=O)(=O)c1ccccc1 (stereo unspecified),-32.4,83.6*,102.0,-1.2
CCCN(CCC)C1=CC(=O)C(C)=C(C)C1=O,-33.7,-26.3,86.0*,0
O=c1oc(Cl)c(Cl)c2ccccc12,-9.4,3.6,90.0*!,/
SMILES,MenB inh,Mtb MbtI inh,PV pol inh,AID504770
CC(=O)Nc1cccc(N2C(=O)C=CC2=O)c1,-58.4,95.5*,105.0,0.35
OCCn1nc2c3ccccc3nc-2n(-c2ccccc2)c1=S,-40.4,72.3,85.0*,-0.2
CCN(CC)Cn1c(=O)sc2ccccc21,-34.6,27.3,103.0,-0.5
COCc1[nH]c(=S)[nH]c(=O)c1Cc1c(F)cccc1Cl,-28.0,25.6,105.0,1.55
COC(=O)c1ccc(CNC(=O)COc2ccc(Cl)cc2Cl)cc1,/,-5.3,104.0,-0.5
Cc1ccc(N2C(=O)C=CC2=O)cc1,7.1,99.8*,103.0,-1.35
COC(=O)C1C(c2ccc(Cl)cc2)C(C(=O)OC)S(=O)(=O)CS1(=O)=O (stereo unspecified),-19.5,-13.8,104.0,-0.65
Clc1ccc(Cn2nnc3ccccc32)cc1Cl,-66.0,-1.1,104.0,1.35
Cc1cc(C)c(Nc2nn3c(=O)c4cc5c(cc4nc3s2)OCO5)c(C)c1,/,/,87.0*,/
CCN1CCCC1CNc1ncnc2c1cnn2-c1ccc(C)cc1 (stereo unspecified),-21.8,118.3,101.0,-1.1
COc1ccc(Nc2cc(N3CCCCC3)ncn2)cc1,10.6,1.5,98.0,0
CC1CC(=S)Nc2ccccc2S1 (stereo unspecified),-23.9,24.2,102.0,-0.15
CCCC(C)C1C(C#N)=C(N)Oc2cc(N)ccc21 (stereo unspecified),-2.1,7.8,106.0,0.6
Cc1ccc2c(c1)nnn2C1CCN(C(=O)Nc2ccc(C#N)cc2)CC1,-14.2,1.1,103.0,-0.15
CCNc1nc(NCC)nc(NCCO)n1,32.3*,-13.6,99.0,-0.45
CN1/C(=C/c2cccc[n+]2C)C=Cc2ccccc21,-84.4,3.2,87.0*,-0.8
Cc1cc(C)nc(SCc2csc(N)n2)n1,-23.8,0.8,98.0,-0.4
O=C1OC(c2ccccc2)=C/C1=C/c1ccccc1,/,/,/,1
